Assay outcomes (PubChem)
LMP1 NFkB inh – inhibitors of Epstein-Barr LMP1-induced NF-kappaB reporter. 350,000 tested, 0.69% active. inhibition, % at 12.5 µM. LMP1-induced NF-kappaB luciferase reporter cells, luminescence; in the data active = inhibition above about 41%; inconclusive = no clear call, values can overlap the other calls;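 note: 0% = neutral control wells and 100% = reference inhibitor control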
KKLEB tox – reduces viability of KKLEB cystic fibrosis airway cells; KKLEB CF airway cells viability, ATPlite luminescence, overnight; hits give low values; cells stimulated with P. aeruginosa culture filtrate; activity change (cytotoxicity), % at 5 µM; 360,000 tested, 0.36% active;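 active = corrected activity change at or below -50% at 5 µM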
HIF-2a inh – blocks HIF-2a reporter activity; 360,000 tested, 0.72% active; 786-0 RCC cells HIF-2a reporter, luciferase luminescence, overnight; inhibition, % at 18.8 µM;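 active = inhibition of the luminescence signal of 40% or more relative to plate controls, in a single-dose primary screen at 18.75 µM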
CF NFkB inh – cystic fibrosis NF-kB activation inhibition. KKLEB NF-kB-GFP reporter, PAF-induced, GFP fluorescence overnight. inhibition, % at 5 µM. 360,000 tested, 0.86% active;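 active = at least 50% inhibition at 5 µM, scaled per plate between neutral and stimulator controls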;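 note: PAF is a Pseudomonas aeruginosa culture filtrate used as stimulus; plate controls were PAF-stimulated DMSO wells for no effect and unstimulated DMSO wells for full effect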
Peg3 promoter – reduces Peg3 promoter-driven luciferase expression in HeLa. HeLa PEG-Prom luciferase reporter, luminescence, overnight. inhibition, % at 20 µM. 360,000 tested, 1.7% active. AID 588405;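 active = inhibition of at least 50% at 20 µM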
MITF TRPM1 inh – inhibitors of MITF-driven TRPM1 promoter in melanoma cells. SK-MEL-5 TRPM1 promoter luciferase, 24 h. inhibition, % at 12.5 µM. 330,000 tested, 0.83% active. AID 488899;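 active = mean inhibition across replicates of 60% or more, whatever share of single replicates reaches that level; inconclusive = some that reach 60%, reason not given; inactive = mean inhibition across replicates below 60%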
* marks the source's active call; other numbers are inactive results; u = inconclusive; x = not tested or not shown. Shown are actives, neighbours in structure and some others; about 3% of the full set was active somewhere.

SMILES	LMP1 NFkB inh	KKLEB tox	HIF-2a inh	CF NFkB inh	Peg3 promoter	MITF TRPM1 inh
C=CCc1cccc(/C=N/NC(=O)CCCNc2ccc(C)cc2)c1O	13.0	-5.5	19.8	-0.4	29.4	3.6
COc1cc([N+](=O)[O-])ccc1-c1ccc(/C=C2\C(=O)ON=C2c2ccccc2)o1	17.1	-24.9	9.5	86.7*	103.4*	89.6*
Cc1ccc(-n2nc(C)c3c(-c4cccs4)c(C#N)c(N)nc32)cc1	0.9	-3.9	3.0	26.2	86.4*	16.7
O=C(O)c1cccc(-c2csc(C(O)c3cccc(Cl)c3)n2)c1 (stereo not drawn)	x	6.0	-77.2	-1.7	-155.5	x
CCc1ccc(-c2cc(C(=O)Nn3cnnc3)c3ccccc3n2)cc1	76.8*	-31.7	11.2	-0.9	36.8	65.6*
COCCN1C(=O)c2ccccc2C1c1nnnn1Cc1ccccc1 (stereo not drawn)	x	x	5.9	x	x	x
COC(=O)[C@@]1(C(C)C)N=C(c2cc(OC)c(OC)c(OC)c2)[C@]2(O1)C(=O)N(C)c1ccc(Cl)cc12	x	x	11.1	x	x	x
Cc1nnc(NC(=O)c2nn(CC(C)C)c(=O)c3ccccc23)s1	-4.8	1.6	10.6	-6.8	18.7	-0.9
Cc1ccc2c(C(=O)CN3CCSCC3)c(C)[nH]c2c1	-5.1	-14.3	-13.7	12.8	-10.4	0.0
Oc1ccccc1-c1cc(C(F)(F)C(F)F)nc(-c2ccccc2)n1	9.5	5.8	-5.2	15.7	7.6	10.4
Cc1cc2c(cc1C)-n1nnnc1C(N(Cc1ccccc1)Cc1ccccc1)C(=O)N2 (stereo not drawn)	x	x	4.7	x	x	x
COCCn1c(SCC(=O)Nc2cccnc2Cl)nc2cc(Cl)ccc2c1=O	0.9	-4.9	18.4	-18.7	22.7	10.7
Cn1c(=O)c2cc(NC(=O)CCc3ccc4c(c3)OCO4)ccc2n1Cc1ccc(F)cc1	x	-6.0	7.1	26.5	15.2	x
CCc1nnc(SCC(=O)NC2CCCCC2)nc1CC	-10.3	-3.7	-4.1	11.0	76.5*	5.5
O=C(c1ccc([N+](=O)[O-])cc1)N1CCN(Cc2ccccc2)CC1	59.2*	3.6	7.4	-0.7	13.0	-4.5
O=C(c1ccc(F)cc1)N1CCC(C(=O)N2CCN(c3ncccn3)CC2)CC1	4.3	24.3	4.3	14.7	1.2	-6.5
Cc1ccc(C(=O)COC(=O)c2nc(Cl)ccc2Cl)cc1	6.8	7.5	13.0	-4.8	-3.0	5.0
O=C(NC1CCCCC1)C(c1cccnc1)N(C(=O)CCl)c1ccc(F)cc1 (stereo not drawn)	75.8*	-37.1	39.8	46.5	68.6*	86.5*
CCCCCCCCN1C(=O)[C@H](CC(=O)NCCCC)C[C@@]2(C(=O)OC)CCCCC=C12	x	x	4.8	x	x	x
COC(=O)[C@@]12C[C@@H](CC(=O)N3CCCC3)C(=O)N(Cc3ccco3)C1=CCC(C)(C)C2	x	x	-13.1	x	x	x
COc1ccc(-n2nc(C(=O)NCC(=O)NCCCN3CCOCC3)c3ccccc3c2=O)cc1OC	0.9	-76.3*	4.0	12.7	-0.1	-9.8
COc1ccc(OC)c(C(O)c2ncc(-c3ccccc3OC)[nH]2)c1 (stereo not drawn)	x	-1.8	10.8	-5.5	9.5	x
COc1cc2ccccc2cc1C(=O)Nc1ccc(N2CCN(C)CC2)cc1	-30.1	-5.1	-184.9	-5.9	-293.2	-80.8
Cc1cc2c([nH]c3ccccc32)c2c1OC(C)(C)C=C2	-219.4	-14.5	-281.1	16.5	-389.9	-85.7
Oc1c(Br)cc(Br)cc1/C=N/Nc1ccc(Cl)nn1	44.8*	-20.0	17.9	3.1	47.9	65.6*
SMILES	LMP1 NFkB inh	KKLEB tox	HIF-2a inh	CF NFkB inh	Peg3 promoter	MITF TRPM1 inh
COc1ccc(C=NN=C2c3ccccc3-c3ccccc32)cc1O	-2.6	-6.0	-55.8	-4.9	-31.8	-21.8
Cc1ccc(Sc2cnc3ccccc3n2)cc1	56.0*	-3.2	-280.3	-10.2	-358.6	-77.9
COc1ccc(CN2CCN(C(c3ccc(F)cc3)c3ccc(F)cc3)CC2)c(OC)c1OC	12.2	-0.2	-18.5	22.1	77.5*	13.3
Cc1ccc(S(=O)(=O)N2CC3C(=O)CC(c4ccccc4)N(S(=O)(=O)c4ccc(C)cc4)C3CC2c2cccc(Cl)c2)cc1 (stereo not drawn)	x	x	6.5	x	x	x
C[C@@H]1CN([C@@H](C)CO)C(=O)Cc2cc(NC(=O)Nc3ccc(C(F)(F)F)cc3)ccc2O[C@@H]1CN(C)S(=O)(=O)c1ccc(Cl)cc1	-11.6	-5.3	-15.3	26.2	59.9*	47.1
Cc1cc2ccccn2c1C(=O)c1ccc([N+](=O)[O-])o1	8.8	-21.4	37.6	30.0	98.9*	36.4
N#C/C(=C/c1ccc(O)c(O)c1)C(=O)NCc1ccc(Cl)cc1	-0.2	6.7	4.7	-15.5	23.7	4.2
COc1ccc(C2=Nc3ccccc3N(C(=O)c3ccc(C(F)(F)F)cc3)C2C(=O)NCc2ccccc2)cc1 (stereo not drawn)	x	x	-42.2	x	x	x
O=C1C2C3C=CC(C4CC34)C2C(=O)N1/N=C/c1ccc([N+](=O)[O-])o1 (stereo not drawn)	-94.0	-1.8	-6.2	3.8	22.6	74.6*
O=C(Nc1ccncc1NC(=O)c1cccc([N+](=O)[O-])c1)c1cccc([N+](=O)[O-])c1	3.0	-1.4	11.9	-15.4	58.1*	-9.2
O=C(Nc1nccs1)c1sc2ccccc2c1Cl	-4.1	-25.9	-67.6	0.2	-75.5	1.7
COc1ccc(Br)cc1C1NC(=O)NC(C)=C1C(=O)N(C)C (stereo not drawn)	4.3	-53.3*	9.9	0.6	0.1	-2.2
CC(C)(C)c1cc[n+](C2=C([O-])c3ccccc3C(=O)/C2=N\S(=O)(=O)c2ccccc2)cc1	x	-14.4	2.9	-1.6	15.5	x
Cc1ccc(/C=C2/SC(=S)N(c3ccc(S(=O)(=O)Nc4nccs4)cc3)C2=O)cc1	66.9*	-15.1	16.4	17.2	-0.7	u
CCCCCCCCC(c1nc2ccccc2[nH]1)N1CCN=C1c1cc2ccccc2[nH]1 (stereo not drawn)	x	-25.9	29.0	14.4	100.1*	x
CCc1nnc(SCC(=O)NC2CCCC2)nc1CC	11.5	-13.9	8.2	-4.7	-0.2	8.4
COc1ccc(Cl)cc1C(=O)Nc1ccc(NC(C)=O)cc1	1.3	2.0	-22.9	-9.2	-10.7	1.4
